# Screening results deposited in PubChem by several laboratories.
# Cardiac RTF inh = cardiac RTF calcium desensitization; 340,000 compounds, 0.12% hits; inhibition, % at 7.15 µM; IANBD-labeled cardiac RTF, Ca2+ fluorescence;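 active = inhibition above the mean inhibition of all tested compounds plus 3 SD, cut at about 17% in these data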;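 also: assay run at fixed EC70 calcium of 1.6 mM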
# LANA-H2A inh = blocks KSHV LANA binding to histone H2A/H2B. cell-free LANA-H2A/H2B peptide, fluorescence polarization. inhibition, % (no concentration beside the values). 320,000 compounds, 0.6% hits. AID 2629; in the data active = inhibition mostly above about 10%, no sharp cut-off; inactive = mostly below about 6.7%
# Target sequence (Q9QR71 whole entry, looked up): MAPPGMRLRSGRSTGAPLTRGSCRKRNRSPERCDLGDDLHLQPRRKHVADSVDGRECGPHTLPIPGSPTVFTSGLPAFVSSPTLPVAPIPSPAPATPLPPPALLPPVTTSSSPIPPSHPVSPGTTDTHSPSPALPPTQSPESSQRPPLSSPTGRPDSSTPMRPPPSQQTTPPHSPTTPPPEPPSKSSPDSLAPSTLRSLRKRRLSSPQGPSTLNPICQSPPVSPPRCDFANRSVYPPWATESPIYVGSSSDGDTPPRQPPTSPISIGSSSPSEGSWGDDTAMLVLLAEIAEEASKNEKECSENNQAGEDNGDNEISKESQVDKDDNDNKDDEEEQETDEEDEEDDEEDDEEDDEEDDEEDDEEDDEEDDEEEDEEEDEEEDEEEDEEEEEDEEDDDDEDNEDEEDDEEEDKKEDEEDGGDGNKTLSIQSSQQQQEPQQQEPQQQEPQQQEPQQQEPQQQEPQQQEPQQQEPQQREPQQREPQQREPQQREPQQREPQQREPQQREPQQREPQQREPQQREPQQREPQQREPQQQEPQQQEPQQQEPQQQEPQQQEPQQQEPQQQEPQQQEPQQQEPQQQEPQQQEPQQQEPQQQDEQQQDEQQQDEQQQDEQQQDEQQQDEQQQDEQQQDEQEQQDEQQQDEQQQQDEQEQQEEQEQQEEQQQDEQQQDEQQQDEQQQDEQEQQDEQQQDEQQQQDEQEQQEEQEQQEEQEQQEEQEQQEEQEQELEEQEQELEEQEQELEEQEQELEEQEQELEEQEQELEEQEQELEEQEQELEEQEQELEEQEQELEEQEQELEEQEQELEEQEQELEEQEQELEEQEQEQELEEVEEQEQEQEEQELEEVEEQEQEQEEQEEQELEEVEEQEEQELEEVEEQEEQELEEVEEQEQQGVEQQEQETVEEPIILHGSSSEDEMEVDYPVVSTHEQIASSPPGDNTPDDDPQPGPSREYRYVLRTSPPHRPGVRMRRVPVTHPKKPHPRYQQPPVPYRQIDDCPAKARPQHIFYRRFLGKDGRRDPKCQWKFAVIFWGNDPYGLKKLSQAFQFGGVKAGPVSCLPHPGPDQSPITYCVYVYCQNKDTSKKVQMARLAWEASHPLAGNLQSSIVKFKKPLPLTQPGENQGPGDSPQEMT
# LANA DNA inh = inhibitors of KSHV LANA C-terminal domain DNA binding | MBP-C-LANA/FAM-LBS DNA binding, fluorescence polarization | inhibition, % at 9 µM | 340,000 compounds, 0.078% hits;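 active = highest replicate inhibition at or above 60% at 9 µM, even if other replicates fall short; inactive = all replicates below 60% inhibition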;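 also: 0% = neutral control wells and 100% = 4 µM acridine orange control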
# Keap1 Nrf2 FP = disrupts human Keap1 binding to Nrf2 peptide | Q14145 | Keap1 Kelch-Nrf2 peptide fluorescence polarization, 1536-well | inhibition, % at 9.4 µM | 340,000 compounds, 0.15% hits | AID 504523; in the data active = inhibition above about 12%;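 also: human Keap1 Kelch domain with fluorescein labeled Nrf2 9mer peptide probe; 0% = neutral control wells and 100% = peptide positive control; higher means more block of Keap1 binding to Nrf2 peptide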
# cardiac RTF act = cardiac RTF calcium sensitization; activation, % at 7.2 µM; AID 493008; 340,000 compounds, 0.24% hits; P19429+P45379; IANBD-labeled TnC RTF fluorescence at EC20 calcium; 0% EC20 calcium, 100% full calcium;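 active = activation above the mean over all tested compounds plus 3 SD, cut at about 30% in these data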;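 also: rise in fluorescence read as greater calcium sensitivity of cardiac thin filaments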
# Numbers without * were called inactive; i = inactive; . = not tested or not shown; + = active, no number. Sampled rows, rich in hits. Any-hit rate of the full collection: about 0.98%.
SMILES,Cardiac RTF inh,LANA-H2A inh,LANA DNA inh,Keap1 Nrf2 FP,cardiac RTF act
CCOc1ccccc1N(CC(=O)Nc1cccc(OC)c1)S(=O)(=O)c1ccccc1,2,-3,0,-1,-1
Clc1cccc(Cl)c1/C=C/c1nc2ccccc2[nH]1,-5,11*,0,-2,3
O=C(CNC(=O)C(c1ccccc1)c1ccccc1)N/N=C\c1cccc(O)c1,3,94*,0,0,2
Cc1ccc(/C=C2/SC(=S)N(CCC(=O)N3CCN(C)CC3)C2=O)cc1,1,0,-1,-3,0
CCOc1ccc(-c2cn(-c3ccc(OC)cc3)c(SC)n2)cc1,1,-2,0,-2,-4
COc1ccccc1C(C)NC(=O)C1CCN(S(=O)(=O)c2cccs2)CC1 (configuration not stated),-5,+,-3,-5,0
CC(C)(CO)NCC#Cc1ccccc1,-4,-4,0,1,34*
Cc1cnc(NC(=O)C2CCC(C(C)(C)C)CC2)s1 (configuration not stated),-6,1,-2,-5,-2
O=C(NCc1ccccn1)c1ccc(NS(=O)(=O)c2cccc(Cl)c2)cc1,6,38*,-1,1,-6
COc1ccc(C2C(C(C)=O)=C(Nc3ccccc3)CC(C)(O)C2C(C)=O)cc1OC (configuration not stated),-8,-8,2,-3,5
CC(C)C1COC(c2cccn2Cc2ccccc2Cl)=N1 (configuration not stated),7,20*,0,0,-7
CC(C(=O)O/N=C(\N)c1cccnc1)c1ccc([N+](=O)[O-])cc1 (configuration not stated),-11,-2,1,-5,13
COC(=O)C(NC(=O)CCc1c(C)nc2c(c(C)nn2-c2ccccc2)c1C)C(C)C (configuration not stated),-7,1,-1,-4,1
CSCCC(NC(=O)c1ccco1)C(=O)N1CCN(C(c2ccccc2)c2ccccc2)CC1 (configuration not stated),5,.,0,-2,-2
CCNC(=O)C1CC(=O)N(Cc2ccc(F)cc2)C(=Nc2ccc(OC)cc2)S1 (configuration not stated),-8,-4,-3,-6,3
CCCCCCc1cc2cc(-c3nnc(-c4cc(OC)c(OC)c(OC)c4)o3)c(=O)oc2cc1O,.,-7,.,.,.
CN(C(=O)c1ccccc1C(=O)OCC(=O)c1ccccc1)c1ccccc1,-3,30*,3,7,8
O=C(O)CN1C(=O)/C(=C\c2cn(CC(=O)N3CCOCC3)c3ccccc23)SC1=S,-154,-98,-35,-186,134*
CC(=O)Nc1cccc(C(=O)/C=C/c2ccc(/C=C/C(=O)c3cccc(NC(C)=O)c3)cc2)c1,.,-12,.,.,.
COc1ccc(C2c3ccc(O)cc3Oc3ncn(Cc4ccccc4)c(=N)c32)cc1OC (configuration not stated),-60,0,9,-2,44*
O=C(NC(=S)Nc1cccc2ncccc12)c1ccco1,-8,3,-1,-5,-2
O=C(Oc1ccccc1/C=C\C(=O)c1cc2ccccc2o1)c1cccc(F)c1,-6,17*,1,-1,3
COc1ccc(N(C)S(=O)(=O)c2cccc(C(=O)OCC(=O)N(C)c3ccccc3)c2)cc1,3,2,6,3,-5
O=C(N/N=C/C=C\c1cccc([N+](=O)[O-])c1)c1ccccn1,-6,61*,2,0,3
Cc1ccc(S(=O)(=O)c2nc(-c3ccccc3F)oc2N2CC(C)OC(C)C2)cc1 (configuration not stated),-5,59*,0,-5,5
SMILES,Cardiac RTF inh,LANA-H2A inh,LANA DNA inh,Keap1 Nrf2 FP,cardiac RTF act
O=C(CN1CCN(S(=O)(=O)c2ccc(Br)s2)CC1)N1CCCCC1,3,1,2,-3,-1
CCCN(CC(=O)Nc1ccccc1C)C(=O)C1CCN(S(=O)(=O)c2cccc(C(F)(F)F)c2)CC1,3,-5,-1,-2,-13
O=C1CCN2C=Nc3cccc4ccc1c2c34,i,114*,152*,140*,703*
Cc1ccc(S(=O)(=O)N(C)c2ccc(C(=O)NCC(c3ccco3)N(C)C)cc2)cc1 (configuration not stated),-5,35*,0,-9,1
Cc1c(Cl)ccc(S(=O)(=O)NCCCn2ccnc2)c1Cl,-4,1,0,-4,9
COc1cc(N2CCCC2)c(OC)cc1/C=C(/C#N)c1ccc(Br)cc1,-15,-2,8,0,30*
N/C(=N\OC(=O)c1cccc2ccccc12)c1ccccn1,4,41*,0,1,1
COc1ccc(NC(=O)[C@@H]2[C@@H]3C(=O)N(C4CCCCC4)C(=O)[C@@H]3C3c4ccccc4C=CN32)cc1 (some centres not stated),-10,17*,-4,-2,1
Cc1ccc(C)c(S(=O)(=O)Nc2ccc(C(=O)NCC(c3ccco3)N(C)C)cc2)c1 (configuration not stated),0,4,0,-2,4
O=C1CCCC(O)=C1C(C#Cc1ccccc1)C1=C(O)CCCC1=O,0,8,0,-8,-6
CC(=O)Nc1ccc(NC(=O)C(C)OC(=O)/C(C#N)=C/c2ccc(N(C)C)cc2)cc1 (configuration not stated),-118,.,6,-2,80*
O=C(c1cccc(S(=O)(=O)N2CCCc3ccccc32)c1)N1CCN(c2ccccc2)CC1,-9,-4,0,-2,0
Cc1ccc(OCc2nnc(SCC(=O)N3C(C)CCCC3C)o2)cc1 (configuration not stated),-19,1,2,-4,-5
NC(=O)c1ccc(N=Nc2c(O)c3ccccc3[nH]c2=O)cc1,.,1,.,.,.
Nc1ccc(S(N)(=O)=O)cc1N,-9,5,-1,-2,30*
O=C(N/N=C/c1ccc([N+](=O)[O-])o1)C1CC1,-3,1,3,1,10
O=C(CSc1nc2ccccc2c(=O)n1-c1ccccc1F)NC1CCS(=O)(=O)C1 (configuration not stated),-6,124*,-1,1,-6
CSc1nc(-c2ccccc2)cn1-c1ccc(NC(C)=O)cc1,3,37*,1,-3,-6
Nc1ccc(S(N)(=O)=O)cc1,7,0,2,-2,-3
CCCn1nc(C(=O)NNC(=O)C2CSC3(C)CCC(=O)N23)c2ccccc2c1=O (configuration not stated),-20,6,1,-3,2
O=C(Nc1cc(S(=O)(=O)N2CCCCC2)ccc1N1CCOCC1)c1ccc(F)cc1,-16,.,-5,-4,8
Cc1cc([N+](=O)[O-])nn1CC(=O)NC1CCCCC1,2,19*,0,4,6
NC(=S)Nc1ncc(C(F)(F)F)cc1Cl,7,128*,0,0,-4
COc1ccc(-c2nc(SCC(=O)NC3CCCCC3)n[nH]2)cc1,-4,76*,-1,-2,3
